Measured values reported in paper PMC7862700, “An all-to-all approach to the identification of sequence-specific readers for epigenetic DNA modifications on cytosine”.

Columns and labels:
Test in all cases: DAPPL (digital affinity profiling via proximity ligation, sequencing); 10 mM Tris-HCl pH 7.5, 50 mM NaCl, 1 mM DTT, 4% glycerol, room temperature, 30 min; GST-TFs on glutathione beads, 16-mer random dsDNA library, 0.1% formaldehyde crosslink after washing; high values mean tight binding
FEV = biological target: T1, FEV (Homo sapiens, UniProt Q99581 1-238); conditions: protein: recombinant; tags: N-terminal GST; dsDNA, one strand shown
T1 sequence: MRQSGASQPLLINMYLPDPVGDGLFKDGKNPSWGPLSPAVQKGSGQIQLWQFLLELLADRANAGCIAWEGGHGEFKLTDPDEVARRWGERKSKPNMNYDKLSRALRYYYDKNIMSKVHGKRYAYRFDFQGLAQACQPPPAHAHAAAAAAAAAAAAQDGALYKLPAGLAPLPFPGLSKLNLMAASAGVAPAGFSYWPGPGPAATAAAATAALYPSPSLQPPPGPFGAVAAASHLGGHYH
Summary of the method: (§1)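 Binding signal is each hexamer's read frequency for a factor divided by its frequency in the tag-only sample. The factors were GST-fused human transcription factors from yeast, captured on glutathione beads, DNA-barcoded and pooled with that sample. Pools were incubated with 200 nmole of a random double-stranded 16-mer DNA library in Tris/NaCl/DTT/glycerol buffer at room temperature for 30 min, then washed, crosslinked with 0.1% formaldehyde, proximity-ligated with BsaI/T4 ligase (1 h, 37 °C), PCR-amplified and sequenced on an Illumina NextSeq500.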

ETV5 = ETV5 (Homo sapiens, UniProt P41161 1-510); conditions: protein: recombinant; tags: N-terminal GST; dsDNA, one strand shown
Summary of the method: as §1

HSF1 = HSF1 (Homo sapiens, UniProt Q00613 1-529); conditions: protein: recombinant; tags: N-terminal GST; chain copies: 3; dsDNA, one strand shown
Summary of the method: as §1

SPIC = biological target: T2, SPIC (Homo sapiens, UniProt Q8N5J4 1-248); conditions: protein: recombinant; tags: N-terminal GST; dsDNA, one strand shown
T2 sequence: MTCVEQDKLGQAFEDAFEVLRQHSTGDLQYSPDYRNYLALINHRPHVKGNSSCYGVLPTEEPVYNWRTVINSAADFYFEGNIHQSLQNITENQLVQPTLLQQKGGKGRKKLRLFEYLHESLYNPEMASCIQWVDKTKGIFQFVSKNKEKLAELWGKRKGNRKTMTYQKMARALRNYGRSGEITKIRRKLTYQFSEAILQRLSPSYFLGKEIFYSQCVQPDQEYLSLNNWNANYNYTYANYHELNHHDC
Summary of the method: as §1

ELF4 = ELF4 (Homo sapiens, UniProt Q99607 1-663); conditions: protein: recombinant; tags: N-terminal GST; dsDNA, one strand shown
Summary of the method: as §1

ELK4 = biological target: T3, ELK4 (Homo sapiens, UniProt P28324-2 1-405); conditions: protein: recombinant; tags: N-terminal GST; dsDNA, one strand shown
T3 sequence: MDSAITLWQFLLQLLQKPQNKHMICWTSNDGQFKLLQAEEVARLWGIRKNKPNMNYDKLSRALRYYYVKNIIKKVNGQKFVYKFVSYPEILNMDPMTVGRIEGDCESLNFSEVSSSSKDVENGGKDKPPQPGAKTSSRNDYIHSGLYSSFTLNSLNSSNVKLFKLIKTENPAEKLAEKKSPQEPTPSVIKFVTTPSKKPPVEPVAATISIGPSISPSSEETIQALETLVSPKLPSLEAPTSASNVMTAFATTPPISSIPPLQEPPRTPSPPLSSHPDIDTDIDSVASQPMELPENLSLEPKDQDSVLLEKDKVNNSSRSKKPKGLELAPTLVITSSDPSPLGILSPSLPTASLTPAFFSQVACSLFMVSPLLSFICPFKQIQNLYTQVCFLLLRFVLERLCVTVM
Summary of the method: as §1

ETV2 = biological target: T4, ETV2 (Homo sapiens, UniProt O00321 1-342); conditions: protein: recombinant; tags: N-terminal GST; dsDNA, one strand shown
T4 sequence: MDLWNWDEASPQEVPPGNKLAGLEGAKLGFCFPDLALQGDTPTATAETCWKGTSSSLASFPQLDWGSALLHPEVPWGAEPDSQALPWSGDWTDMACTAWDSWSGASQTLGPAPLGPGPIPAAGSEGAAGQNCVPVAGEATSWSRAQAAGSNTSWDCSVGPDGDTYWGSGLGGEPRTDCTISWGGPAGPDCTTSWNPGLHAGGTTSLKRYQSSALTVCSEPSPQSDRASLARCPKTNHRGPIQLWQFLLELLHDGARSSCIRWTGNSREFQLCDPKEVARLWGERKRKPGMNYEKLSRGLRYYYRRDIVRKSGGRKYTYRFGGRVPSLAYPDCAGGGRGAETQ
Summary of the method: as §1

ELF3 = biological target: T5, ELF3 (Homo sapiens, UniProt P78545 1-371); conditions: protein: recombinant; tags: N-terminal GST; dsDNA, one strand shown
T5 sequence: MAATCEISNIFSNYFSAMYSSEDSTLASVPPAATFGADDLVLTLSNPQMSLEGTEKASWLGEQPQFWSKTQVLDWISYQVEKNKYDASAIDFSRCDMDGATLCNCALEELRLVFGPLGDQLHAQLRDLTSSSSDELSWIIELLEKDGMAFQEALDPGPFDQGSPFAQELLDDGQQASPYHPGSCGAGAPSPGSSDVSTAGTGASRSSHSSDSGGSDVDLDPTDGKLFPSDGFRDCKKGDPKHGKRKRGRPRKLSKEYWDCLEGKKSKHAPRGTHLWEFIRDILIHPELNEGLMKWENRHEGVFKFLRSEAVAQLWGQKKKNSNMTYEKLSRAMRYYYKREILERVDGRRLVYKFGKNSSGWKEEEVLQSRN
Summary of the method: as §1

ETV1 = ETV1 (Homo sapiens, UniProt P50549 1-477); conditions: protein: recombinant; tags: N-terminal GST; dsDNA, one strand shown
Summary of the method: as §1

CRX = CRX (Homo sapiens, UniProt O43186 1-299); conditions: protein: recombinant; tags: N-terminal GST; dsDNA, one strand shown
Summary of the method: as §1

Chain of ELF4 (Q99607 whole entry): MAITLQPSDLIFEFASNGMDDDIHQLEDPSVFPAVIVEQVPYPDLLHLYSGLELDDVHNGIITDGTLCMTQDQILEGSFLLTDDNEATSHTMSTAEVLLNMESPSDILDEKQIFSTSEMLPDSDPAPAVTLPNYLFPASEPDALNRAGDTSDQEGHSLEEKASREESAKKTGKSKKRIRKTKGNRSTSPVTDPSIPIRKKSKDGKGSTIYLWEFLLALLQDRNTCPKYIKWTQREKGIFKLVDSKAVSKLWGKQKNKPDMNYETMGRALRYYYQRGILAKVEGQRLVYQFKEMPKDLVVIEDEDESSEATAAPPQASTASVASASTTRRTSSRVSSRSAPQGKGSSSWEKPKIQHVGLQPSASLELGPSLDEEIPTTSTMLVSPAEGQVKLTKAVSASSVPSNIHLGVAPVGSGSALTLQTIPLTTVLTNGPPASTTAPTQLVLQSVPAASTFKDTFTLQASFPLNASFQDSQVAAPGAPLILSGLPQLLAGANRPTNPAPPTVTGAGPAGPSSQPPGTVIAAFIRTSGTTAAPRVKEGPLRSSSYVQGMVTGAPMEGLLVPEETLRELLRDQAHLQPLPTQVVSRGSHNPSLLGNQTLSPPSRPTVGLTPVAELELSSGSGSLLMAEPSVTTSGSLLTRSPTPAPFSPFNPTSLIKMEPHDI
Chain of ETV5 (P41161 whole entry): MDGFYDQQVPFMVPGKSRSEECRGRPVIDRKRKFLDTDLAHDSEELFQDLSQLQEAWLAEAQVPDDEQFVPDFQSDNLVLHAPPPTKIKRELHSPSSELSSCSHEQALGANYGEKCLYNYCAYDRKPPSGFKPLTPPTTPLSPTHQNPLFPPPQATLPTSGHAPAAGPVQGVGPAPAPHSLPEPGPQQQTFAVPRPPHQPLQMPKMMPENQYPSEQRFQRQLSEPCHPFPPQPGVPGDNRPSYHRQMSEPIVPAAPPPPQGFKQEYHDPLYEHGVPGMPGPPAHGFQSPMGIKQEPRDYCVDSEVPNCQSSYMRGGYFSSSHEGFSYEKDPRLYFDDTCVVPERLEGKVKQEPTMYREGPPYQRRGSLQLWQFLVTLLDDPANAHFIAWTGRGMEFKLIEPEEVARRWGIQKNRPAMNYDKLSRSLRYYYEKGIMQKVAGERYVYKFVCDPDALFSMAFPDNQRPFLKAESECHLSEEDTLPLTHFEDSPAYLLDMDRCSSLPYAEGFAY
Chain of HSF1 (Q00613 whole entry): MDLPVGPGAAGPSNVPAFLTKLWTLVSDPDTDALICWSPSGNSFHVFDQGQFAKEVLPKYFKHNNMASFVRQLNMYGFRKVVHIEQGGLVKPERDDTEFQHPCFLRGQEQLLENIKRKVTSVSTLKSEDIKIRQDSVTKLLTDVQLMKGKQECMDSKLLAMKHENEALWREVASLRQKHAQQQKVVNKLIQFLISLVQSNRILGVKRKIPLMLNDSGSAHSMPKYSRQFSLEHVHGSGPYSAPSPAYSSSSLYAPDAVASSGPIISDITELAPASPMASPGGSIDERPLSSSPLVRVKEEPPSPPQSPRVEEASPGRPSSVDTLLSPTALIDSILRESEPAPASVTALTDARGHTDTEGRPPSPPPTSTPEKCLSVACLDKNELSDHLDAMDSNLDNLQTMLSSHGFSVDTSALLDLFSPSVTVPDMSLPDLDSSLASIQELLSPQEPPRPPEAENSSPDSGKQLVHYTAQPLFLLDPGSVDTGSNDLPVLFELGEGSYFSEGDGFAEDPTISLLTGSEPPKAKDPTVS
Chain of ETV1 (P50549 whole entry): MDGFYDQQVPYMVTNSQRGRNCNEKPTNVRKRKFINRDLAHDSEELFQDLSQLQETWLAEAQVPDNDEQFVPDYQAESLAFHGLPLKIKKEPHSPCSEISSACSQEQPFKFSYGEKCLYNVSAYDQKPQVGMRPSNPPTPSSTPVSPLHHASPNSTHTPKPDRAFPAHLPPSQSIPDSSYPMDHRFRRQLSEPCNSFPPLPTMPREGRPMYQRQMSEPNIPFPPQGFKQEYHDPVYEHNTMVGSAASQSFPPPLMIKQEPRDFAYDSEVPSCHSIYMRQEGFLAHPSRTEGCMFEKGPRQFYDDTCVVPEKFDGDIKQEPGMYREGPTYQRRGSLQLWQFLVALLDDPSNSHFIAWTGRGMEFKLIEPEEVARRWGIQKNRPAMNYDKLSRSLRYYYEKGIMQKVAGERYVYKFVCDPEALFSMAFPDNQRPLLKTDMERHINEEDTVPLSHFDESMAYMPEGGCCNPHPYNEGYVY
Chain of CRX (O43186 whole entry): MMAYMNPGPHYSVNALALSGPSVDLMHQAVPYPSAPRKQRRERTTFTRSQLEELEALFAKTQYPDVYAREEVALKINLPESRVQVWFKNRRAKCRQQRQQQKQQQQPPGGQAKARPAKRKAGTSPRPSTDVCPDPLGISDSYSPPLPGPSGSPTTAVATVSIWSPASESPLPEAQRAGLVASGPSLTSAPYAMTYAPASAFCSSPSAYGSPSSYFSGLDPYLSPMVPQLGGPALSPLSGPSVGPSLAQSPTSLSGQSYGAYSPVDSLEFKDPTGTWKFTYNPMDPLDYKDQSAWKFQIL

Sequence	binding signal (FEV)	binding signal (ETV5)	binding signal (HSF1)	binding signal (SPIC)	binding signal (ELF4)	binding signal (ELK4)	binding signal (ETV2)	binding signal (ELF3)	binding signal (ETV1)	binding signal (CRX)
CACCGA	1.1 fold enrichment (6-mer frequency, TF over GST control)	1.1 fold enrichment (6-mer frequency, TF over GST control)	1.06 fold enrichment (6-mer frequency, TF over GST control)	1.05 fold enrichment (6-mer frequency, TF over GST control)	1.08 fold enrichment (6-mer frequency, TF over GST control)	1.13 fold enrichment (6-mer frequency, TF over GST control)	1.1 fold enrichment (6-mer frequency, TF over GST control)	1.04 fold enrichment (6-mer frequency, TF over GST control)	1.1 fold enrichment (6-mer frequency, TF over GST control)	
TCCTGA	1.31 fold enrichment (6-mer frequency, TF over GST control)	1.53 fold enrichment (6-mer frequency, TF over GST control)	1.57 fold enrichment (6-mer frequency, TF over GST control)	1.32 fold enrichment (6-mer frequency, TF over GST control)	1.39 fold enrichment (6-mer frequency, TF over GST control)	1.29 fold enrichment (6-mer frequency, TF over GST control)	1.66 fold enrichment (6-mer frequency, TF over GST control)	1.39 fold enrichment (6-mer frequency, TF over GST control)	1.49 fold enrichment (6-mer frequency, TF over GST control)	1.25 fold enrichment (6-mer frequency, TF over GST control)
TTGCAA	1.12 fold enrichment (6-mer frequency, TF over GST control)	1.17 fold enrichment (6-mer frequency, TF over GST control)	1.07 fold enrichment (6-mer frequency, TF over GST control)	1.09 fold enrichment (6-mer frequency, TF over GST control)	1.19 fold enrichment (6-mer frequency, TF over GST control)	1.21 fold enrichment (6-mer frequency, TF over GST control)	1.22 fold enrichment (6-mer frequency, TF over GST control)	1.13 fold enrichment (6-mer frequency, TF over GST control)	1.27 fold enrichment (6-mer frequency, TF over GST control)	1.12 fold enrichment (6-mer frequency, TF over GST control)
GTACAT	1.35 fold enrichment (6-mer frequency, TF over GST control)	1.37 fold enrichment (6-mer frequency, TF over GST control)	1.04 fold enrichment (6-mer frequency, TF over GST control)	1.36 fold enrichment (6-mer frequency, TF over GST control)	1.36 fold enrichment (6-mer frequency, TF over GST control)	1.23 fold enrichment (6-mer frequency, TF over GST control)	1.22 fold enrichment (6-mer frequency, TF over GST control)	1.28 fold enrichment (6-mer frequency, TF over GST control)	1.24 fold enrichment (6-mer frequency, TF over GST control)	
AACATG	1.1 fold enrichment (6-mer frequency, TF over GST control)	1.23 fold enrichment (6-mer frequency, TF over GST control)	1.1 fold enrichment (6-mer frequency, TF over GST control)	1.28 fold enrichment (6-mer frequency, TF over GST control)	1.23 fold enrichment (6-mer frequency, TF over GST control)	1.25 fold enrichment (6-mer frequency, TF over GST control)	1.19 fold enrichment (6-mer frequency, TF over GST control)	1.26 fold enrichment (6-mer frequency, TF over GST control)	1.13 fold enrichment (6-mer frequency, TF over GST control)	
CTGCCA	1.24 fold enrichment (6-mer frequency, TF over GST control)	1.15 fold enrichment (6-mer frequency, TF over GST control)	1 fold enrichment (6-mer frequency, TF over GST control)	1.18 fold enrichment (6-mer frequency, TF over GST control)	1.25 fold enrichment (6-mer frequency, TF over GST control)	1.33 fold enrichment (6-mer frequency, TF over GST control)	1.03 fold enrichment (6-mer frequency, TF over GST control)	1.22 fold enrichment (6-mer frequency, TF over GST control)	1.17 fold enrichment (6-mer frequency, TF over GST control)	
GCGTTC	1.07 fold enrichment (6-mer frequency, TF over GST control)	1.17 fold enrichment (6-mer frequency, TF over GST control)	1.1 fold enrichment (6-mer frequency, TF over GST control)	1.11 fold enrichment (6-mer frequency, TF over GST control)	1.1 fold enrichment (6-mer frequency, TF over GST control)	1.02 fold enrichment (6-mer frequency, TF over GST control)	1.23 fold enrichment (6-mer frequency, TF over GST control)	1.15 fold enrichment (6-mer frequency, TF over GST control)	1.28 fold enrichment (6-mer frequency, TF over GST control)	
ATGCTG	1.06 fold enrichment (6-mer frequency, TF over GST control)	1.13 fold enrichment (6-mer frequency, TF over GST control)	1.02 fold enrichment (6-mer frequency, TF over GST control)	1.14 fold enrichment (6-mer frequency, TF over GST control)	1.06 fold enrichment (6-mer frequency, TF over GST control)	1.26 fold enrichment (6-mer frequency, TF over GST control)	1.19 fold enrichment (6-mer frequency, TF over GST control)	1.26 fold enrichment (6-mer frequency, TF over GST control)	1.06 fold enrichment (6-mer frequency, TF over GST control)	
